{"source": "the supplement of paper PMC11537057", "note": "Where a name gives a salt, the structure may show the parent alone. ± gives the standard deviation of the averaged measurements. The full ranking holds about 1,700 compounds; the median of “cell number in HSV-1-infected wells relative to infected DMSO wells (H2B-RFP signal)” is about 100, and the highest 2% start at about 140. What follows is part of a selection rich in the highest values, with near analogues and random picks from the rest."}
{"system": "A549 infected with HSV-1", "assay": "cell number in HSV-1-infected wells relative to infected DMSO wells (H2B-RFP signal); higher = more surviving cells (uninfected or antiviral-protected wells give about 200%; low = toxicity)", "conditions": "10 µM; 48 h; MOI: 0.1", "procedure": "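Selleck FDA-approved library (L1300) screened in duplicate at 10 µM on A549 H2B-mRuby cells in 384-well plates, infected with HSV-1 strain 17 YFP-ICP4 at MOI 0.1 one hour before drug addition. Imaged after 2 days at 37°C. Cell growth (H2B-RFP) and infection (ICP4-YFP) are expressed as % of DMSO-treated wells. Hits: growth >90% and infection <20% of DMSO.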", "units": {"cell number in HSV-1-infected wells": "%"}}
{"molecule": "CN1CCOC(c2ccccc2)c2ccccc2C1", "note": "(configuration not stated) [Nefopam HCl]", "cell number in HSV-1-infected wells": "120 ± 8.1"}
{"molecule": "CC1(C)C[C@@H]1C(=O)N/C(=C\\CCCCSC[C@H](N)C(=O)O)C(=O)O", "note": "[Cilastatin]", "cell number in HSV-1-infected wells": "99 ± 21"}
{"molecule": "CN(C)C(=O)COC(=O)Cc1ccc(OC(=O)c2ccc(NC(=N)N)cc2)cc1", "note": "[Camostat Mesilate]", "cell number in HSV-1-infected wells": "124 ± 36"}
{"molecule": "O=C(O)c1cccnc1", "note": "[Nicotinic Acid]", "cell number in HSV-1-infected wells": "93.2 ± 4"}
{"molecule": "Cc1c(C(C)C)c(=O)n(-c2ccccc2)n1C", "note": "[Propyphenazone (4-Isopropylantipyrine)]", "cell number in HSV-1-infected wells": "78.4 ± 2.3"}
{"molecule": "Cc1c(NC(=O)c2cccnc2)c(=O)n(-c2ccccc2)n1C", "note": "[Nifenazone]", "cell number in HSV-1-infected wells": "145 ± 5.2"}
{"molecule": "CCCC(CCC)C(N)=O", "note": "[Valpromide]", "cell number in HSV-1-infected wells": "91.6 ± 13"}
{"molecule": "CC(=O)Oc1ccc(C(=C2CCCCC2)c2ccc(OC(C)=O)cc2)cc1", "note": "[Cyclofenil]", "cell number in HSV-1-infected wells": "122 ± 7.6"}
{"molecule": "CNC(=O)c1cnn(-c2nc(N)c3ncn([C@@H]4O[C@H](CO)[C@@H](O)[C@H]4O)c3n2)c1", "note": "[Regadenoson]", "cell number in HSV-1-infected wells": "128 ± 16"}
{"molecule": "Nc1ccc(/N=N/c2ccccc2)c(N)n1", "note": "[Phenazopyridine HCl]", "cell number in HSV-1-infected wells": "121 ± 23"}
{"molecule": "COC(=O)C1=C(C)NC(C)=C(C(=O)OCC(C)C)C1c1ccccc1[N+](=O)[O-]", "note": "(configuration not stated) [Nisoldipine]", "cell number in HSV-1-infected wells": "92.2 ± 1.4"}
{"molecule": "O=C(O)CSCC(=O)NC1CCSC1=O", "note": "(configuration not stated) [Erdosteine]", "cell number in HSV-1-infected wells": "121 ± 9.9"}
{"molecule": "CC(=O)NC1CCSC1=O", "note": "(configuration not stated) [Citiolone]", "cell number in HSV-1-infected wells": "144 ± 26"}
{"molecule": "OC[C@H]1O[C@@H](c2ccc(Cl)c(Cc3ccc(O[C@H]4CCOC4)cc3)c2)[C@H](O)[C@@H](O)[C@@H]1O", "cell number in HSV-1-infected wells": "110 ± 9"}
{"molecule": "CN[C@H]1C(=O)N[C@@H]2Cc3ccc(cc3)Oc3cc4cc(c3O[C@@H]3O[C@H](C(=O)O)[C@@H](O)[C@H](O)[C@H]3NC(=O)CCCCCCCCC(C)C)Oc3ccc(cc3Cl)[C@@H](O)[C@@H]3NC(=O)[C@H](NC(=O)[C@@H]4NC(=O)[C@@H](NC2=O)c2cc(cc(O)c2Cl)Oc2cc1ccc2O)c1ccc(O)c(c1)-c1c(O[C@H]2O[C@H](CO)[C@@H](O)[C@H](O)[C@@H]2O)cc(O)cc1[C@@H](C(=O)NCCCN(C)C)NC3=O", "note": "[Dalbavancin]", "cell number in HSV-1-infected wells": "125 ± 2.5"}
{"molecule": "CSCCNc1nc(SCCC(F)(F)F)nc2c1ncn2[C@@H]1O[C@H](COP(=O)(O)OP(=O)(O)C(Cl)(Cl)P(=O)(O)O)[C@@H](O)[C@H]1O", "note": "[Cangrelor Tetrasodium]", "cell number in HSV-1-infected wells": "99.5 ± 2.3"}
{"molecule": "CN(C)CCCN1c2ccccc2CCc2ccc(Cl)cc21", "note": "[Clomipramine HCl]", "cell number in HSV-1-infected wells": "93 ± 22"}
{"molecule": "CN(C)CCCN1c2ccccc2CCc2ccccc21", "note": "[Imipramine HCl]", "cell number in HSV-1-infected wells": "134 ± 28"}
{"molecule": "CNCCCN1c2ccccc2CCc2ccccc21", "note": "[Desipramine Hydrochloride]", "cell number in HSV-1-infected wells": "163 ± 20"}
{"molecule": "O=C(c1ccc(F)cc1)C1CCN(CCn2c(=O)[nH]c3ccccc3c2=O)CC1", "note": "[Ketanserin]", "cell number in HSV-1-infected wells": "124.4 ± 0.22"}
{"molecule": "COc1cc(NC(C)CCCN)c2ncccc2c1", "note": "(configuration not stated) [Primaquine Diphosphate]", "cell number in HSV-1-infected wells": "118 ± 8"}
{"molecule": "Cc1cccc(C)c1OCC(=O)N[C@@H](Cc1ccccc1)[C@@H](O)C[C@H](Cc1ccccc1)NC(=O)[C@H](C(C)C)N1CCCNC1=O", "note": "[Lopinavir]", "cell number in HSV-1-infected wells": "85.9 ± 22"}
{"molecule": "NCCNc1ccc(NCCN)c2c1C(=O)c1ccncc1C2=O", "note": "[Pixantrone Maleate]", "cell number in HSV-1-infected wells": "36.1 ± 10"}
{"molecule": "O=C1Nc2ccc(Cl)cc2[C@@](C#CC2CC2)(C(F)(F)F)O1", "note": "[Efavirenz]", "cell number in HSV-1-infected wells": "10.6 ± 3.5"}
{"molecule": "CCOC(CN1CCN(CC(C)C(=O)c2ccccc2)CC1)c1ccccc1", "note": "(configuration not stated) [Eprazinone 2HCl]", "cell number in HSV-1-infected wells": "108.9 ± 1"}
{"molecule": "CC1=C(/C=C/C(C)=C/C=C/C(C)=C\\C(=O)O)C(C)(C)CCC1", "note": "[Isotretinoin]", "cell number in HSV-1-infected wells": "98.64 ± 0.63"}
{"molecule": "COc1ccc(NC(=O)c2ccc(C(=N)N(C)C)cc2)c(C(=O)Nc2ccc(Cl)cn2)c1", "note": "[Betrixaban]", "cell number in HSV-1-infected wells": "150 ± 40"}
{"molecule": "COc1ccc2c(c1)c(CC(=O)O)c(C)n2C(=O)c1ccc(Cl)cc1", "note": "[Indometacin Sodium]", "cell number in HSV-1-infected wells": "69.9 ± 22"}
{"molecule": "COc1ccc2c(c1)c(CC(=O)O)c(C)n2C(=O)c1ccc(Cl)cc1", "note": "[Indomethacin]", "cell number in HSV-1-infected wells": "119 ± 12"}
{"molecule": "COc1ccc(NC(=O)c2ccc(C(=N)N(C)C)cc2)c(C(=O)Nc2ccc(Cl)cn2)c1", "note": "[Betrixaban maleate]", "cell number in HSV-1-infected wells": "130 ± 48"}
{"molecule": "CCCOC(C(=O)OC1CCN(C)CC1)(c1ccccc1)c1ccccc1", "note": "[Propiverine hydrochloride]", "cell number in HSV-1-infected wells": "102 ± 5"}
{"molecule": "COC(=O)c1ccc2c(C(=Nc3ccc(N(C)C(=O)CN4CCN(C)CC4)cc3)c3ccccc3)c(O)[nH]c2c1", "note": "[Nintedanib Ethanesulfonate Salt]", "cell number in HSV-1-infected wells": "91.8 ± 4.1"}
{"molecule": "CC(C)OC(=O)CCC/C=C\\C[C@@H]1[C@@H](/C=C/C(F)(F)COc2ccccc2)[C@H](O)C[C@@H]1O", "note": "[Tafluprost]", "cell number in HSV-1-infected wells": "83.4 ± 27"}
{"molecule": "CC#CCn1c(N2CCC[C@@H](N)C2)nc2c1c(=O)n(Cc1nc(C)c3ccccc3n1)c(=O)n2C", "note": "[Linagliptin]", "cell number in HSV-1-infected wells": "95.4 ± 6.9"}
{"molecule": "NC(=O)c1cc(N2CC2)c([N+](=O)[O-])cc1[N+](=O)[O-]", "cell number in HSV-1-infected wells": "74.6 ± 11"}
{"molecule": "Cc1c(C(N)=O)cc([N+](=O)[O-])cc1[N+](=O)[O-]", "note": "[Dinitolmide]", "cell number in HSV-1-infected wells": "145 ± 18"}
{"molecule": "NC(=O)c1ccc(I)c([N+](=O)[O-])c1", "note": "[Iniparib (BSI-201)]", "cell number in HSV-1-infected wells": "66.8 ± 6.8"}
